Results as given in ChEMBL document CHEMBL4513141, “CO-ADD screening of NIH (USA) - Clinical Collection” (2021).
Potency and affinity values are given separately.

Columns and labels:
[1] = system: Klebsiella pneumoniae; settings: Concentration 20 uM; ASSAY_TEST Inhibition of Bacterial Growth; detection method Absorption (OD600); MEDIA CAMHB; plate type 384well; NBS; CORNING #3640; time 18 hr
[2] = system: Candida albicans; settings: 20 µM
[3] = system: Cryptococcus neoformans; settings: Concentration 20 uM; ASSAY_TEST Inhibition of Fungal Growth; detection method Resazurin; Absorption (OD600-OD570); plate type 384well; NBS; CORNING #3640

CC(CN1c2ccccc2Sc2ccccc21)N(C)C.Cl (stereo not drawn) [PROMETHAZINE HYDROCHLORIDE] gave an Inhibition [1] of 0.77%, an Inhibition [2] of 3.31% and an Inhibition [3] of -6.2%.
CCOC(=O)OC(C)OC1=C(C(=O)Nc2ccccn2)N(C)S(=O)(=O)c2ccccc21 (stereo not drawn) [AMPIROXICAM] gave an Inhibition [1] of 12.2%, an Inhibition [2] of 0.25% and an Inhibition [3] of -3.23%.
CC(C(=O)O)c1cccc(C(=O)c2ccccc2)c1 (stereo not drawn) [KETOPROFEN] showed an Inhibition [1] of 8.94%, an Inhibition [2] of 5.45% and an Inhibition [3] of -5.87%.
Compound Cc1[nH]c(=O)c(C#N)cc1-c1ccncc1 [MILRINONE] has an Inhibition [1] of 13.45%, an Inhibition [2] of 3.54% and an Inhibition [3] of -6.55%.
Compound Cc1ccccc1C(OCCN(C)C)c1ccccc1.Cl (stereo not drawn) [ORPHENADRINE HYDROCHLORIDE] has an Inhibition [1] of 11.73%, an Inhibition [2] of 1.54% and an Inhibition [3] of -6.53%.
NC(=O)c1cnccn1 [PYRAZINAMIDE] gave an Inhibition [1] of 10.9%, an Inhibition [2] of 1.92% and an Inhibition [3] of -9.58%.
Cc1nccn1CC1CCc2c(c3ccccc3n2C)C1=O (stereo not drawn) [ONDANSETRON] was tested, and the Inhibition [1] was 11.11%, the Inhibition [2] was 4.72% and the Inhibition [3] was -0.32%.
For NS(=O)(=O)c1cc2c(cc1C(F)(F)F)NC(Cc1ccccc1)NS2(=O)=O (stereo not drawn) [BENDROFLUMETHIAZIDE], the Inhibition [1] was 6.67%, the Inhibition [2] was 3.76% and the Inhibition [3] was -1.07%.
O=[N+]([O-])c1cccc2cn[nH]c12 [7-NITROINDAZOLE] showed an Inhibition [1] of 13.1%, an Inhibition [2] of 3.19% and an Inhibition [3] of -0.25%.
Oc1ccc(/C=C/c2cc(O)cc(O)c2)cc1 [RESVERATROL] was tested, and the Inhibition [1] was 12.99%, the Inhibition [2] was 2.92% and the Inhibition [3] was -4.32%.
Work on OCc1cccnc1 [NICOTINYL ALCOHOL] yielded an Inhibition [1] of 6.16%, an Inhibition [2] of 2.84% and an Inhibition [3] of -7.14%.
For CC(c1cc2ccccc2s1)N(O)C(N)=O (stereo not drawn) [ZILEUTON], the Inhibition [1] was 4.07%, the Inhibition [2] was 5.22% and the Inhibition [3] was 2.66%.
O=c1[nH]c(=O)n(C2CCCO2)cc1F (stereo not drawn) [TEGAFUR] gave an Inhibition [1] of 13.49%, an Inhibition [2] of 3.66% and an Inhibition [3] of -3.75%.
For COc1ccc(Cl)cc1C(=O)NCCc1ccc(S(=O)(=O)NC(=O)NC2CCCCC2)cc1 [GLYBURIDE], the Inhibition [1] was 8.21%, the Inhibition [2] was -0.39% and the Inhibition [3] was 1.86%.
Work on Cl.Cn1c(NCCN(CCO)CCCc2ccc([N+](=O)[O-])cc2)cc(=O)n(C)c1=O yielded an Inhibition [1] of 3.03%, an Inhibition [2] of 4.73% and an Inhibition [3] of -1.07%.
Work on CC(=O)O[C@]1(C(C)=O)CC[C@H]2[C@@H]3C=C(C)C4=CC(=O)CC[C@]4(C)[C@H]3CC[C@@]21C [MEGESTROL ACETATE] yielded an Inhibition [1] of 7.28%, an Inhibition [2] of 5.92% and an Inhibition [3] of -0.12%.
NC(CO)(CO)CO.O=C(c1ccccc1)c1ccc2n1CCC2C(=O)O (stereo not drawn) [KETOROLAC TROMETHAMINE] was tested, and the Inhibition [1] was 3.11%, the Inhibition [2] was -0.08% and the Inhibition [3] was -4.39%.
Work on CC[C@H](C)C(=O)O[C@H]1C[C@@H](C)C=C2C=C[C@H](C)[C@H](CC[C@@H]3C[C@@H](O)CC(=O)O3)[C@H]21 [LOVASTATIN] yielded an Inhibition [1] of 12.43%, an Inhibition [2] of 17.1% and an Inhibition [3] of -5.68%.
COc1ccc2[nH]c([S+]([O-])Cc3ncc(C)c(OC)c3C)nc2c1 (stereo not drawn) [OMEPRAZOLE] was tested, and the Inhibition [1] was 7.63%, the Inhibition [2] was 27% and the Inhibition [3] was -26.65%.
With N[C@@H](Cc1cc(I)c(Oc2cc(I)c(O)c(I)c2)c(I)c1)C(=O)O [LEVOTHYROXINE] the Inhibition [1] was 0.79%, the Inhibition [2] was 21.1% and the Inhibition [3] was -5.43%.
CCOC(=O)C1=C(C)NC(C)=C(C(=O)OC)C1c1cccc(Cl)c1Cl (stereo not drawn) [FELODIPINE] gave an Inhibition [1] of 7.48%, an Inhibition [2] of 1.71% and an Inhibition [3] of -9.45%.
CC[C@H]1OC(=O)[C@H](C)C(=O)[C@H](C)[C@@H](O[C@@H]2O[C@H](C)C[C@H](N(C)C)[C@H]2O)[C@](C)(OC)C[C@@H](C)C(=O)[C@H](C)[C@@H]2N(CCCCn3cnc(-c4cccnc4)c3)C(=O)O[C@@]21C was tested, and the Inhibition [1] was 3.48%, the Inhibition [2] was 0.39% and the Inhibition [3] was -1.28%.
CC1Cc2ccccc2N1NC(=O)c1ccc(Cl)c(S(N)(=O)=O)c1 (stereo not drawn) [INDAPAMIDE] was tested, and the Inhibition [1] was 9.63%, the Inhibition [2] was -0.23% and the Inhibition [3] was -0.18%.
CC(C)[N+]1(C)C2CCC1CC(OC(=O)C(CO)c1ccccc1)C2.[Br-] (stereo not drawn) was tested, and the Inhibition [1] was -0.09%, the Inhibition [2] was 0.17% and the Inhibition [3] was -6.11%.
For COc1ccc(-c2cc(=O)c3c(OC)c(OC)c(OC)c(OC)c3o2)cc1OC [NOBILETIN], the Inhibition [1] was 4.76%, the Inhibition [2] was 7.12% and the Inhibition [3] was -2.3%.
CCC(=O)[N-]S(=O)(=O)c1ccc(-c2c(-c3ccccc3)noc2C)cc1.[Na+] [PARECOXIB SODIUM] showed an Inhibition [1] of 7.5%, an Inhibition [2] of 3.16% and an Inhibition [3] of -0.82%.
